# Screens deposited in PubChem by National Center for Advancing Translational Sciences (NCATS).
# A selection: hits, their analogues and other compounds. The true share with any hit is near 18%.
# IL-1B inflam inh = qHTS for Inhibitors of Inflammasome Signaling: IL-1-beta AlphaLISA Primary Screen. THP-1 LPS/ATP IL-1B secretion, AlphaLISA, 16 h; active compounds read low. activity change, % at 57.5 µM. hit rate 4.7% among 360,000. AID 743279, 2014; in the data active means activity change below about -50%; inconclusive means mostly about -30% to -49%; further: on the % scale 0 is the no-effect control and ±100 the full control effect
#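 Secreted IL-1B measured by AlphaLISA bead assay after 16 h compound exposure of THP-1 cells; compounds (final up to 57.5 uM) added 1 h before LPS (250 ng/mL) and ATP (1.25 mM) stimulation; lower signal means less secretion.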
# TDP1 inh = qHTS Assay for Inhibitors of Tyrosyl-DNA Phosphodiesterase (TDP1). Tyrosyl-DNA phosphodiesterase 1 (Homo sapiens), Q9NUW8. recombinant TDP1, AlphaScreen DNA substrate cleavage. Potency, µM (titrated, usually from 130 µM), inactives show at the highest dose activity change, negative = inhibition, actives largely listed as inhibitors. hit rate 0.28% among 350,000; further: potency means the concentration at half of the fitted maximal effect; on the % scale 0 is the no-effect control and ±100 the full control effect; nearly all actives have a fitted effect of over 40% in size
# Target sequence (Q9NUW8 whole entry, looked up): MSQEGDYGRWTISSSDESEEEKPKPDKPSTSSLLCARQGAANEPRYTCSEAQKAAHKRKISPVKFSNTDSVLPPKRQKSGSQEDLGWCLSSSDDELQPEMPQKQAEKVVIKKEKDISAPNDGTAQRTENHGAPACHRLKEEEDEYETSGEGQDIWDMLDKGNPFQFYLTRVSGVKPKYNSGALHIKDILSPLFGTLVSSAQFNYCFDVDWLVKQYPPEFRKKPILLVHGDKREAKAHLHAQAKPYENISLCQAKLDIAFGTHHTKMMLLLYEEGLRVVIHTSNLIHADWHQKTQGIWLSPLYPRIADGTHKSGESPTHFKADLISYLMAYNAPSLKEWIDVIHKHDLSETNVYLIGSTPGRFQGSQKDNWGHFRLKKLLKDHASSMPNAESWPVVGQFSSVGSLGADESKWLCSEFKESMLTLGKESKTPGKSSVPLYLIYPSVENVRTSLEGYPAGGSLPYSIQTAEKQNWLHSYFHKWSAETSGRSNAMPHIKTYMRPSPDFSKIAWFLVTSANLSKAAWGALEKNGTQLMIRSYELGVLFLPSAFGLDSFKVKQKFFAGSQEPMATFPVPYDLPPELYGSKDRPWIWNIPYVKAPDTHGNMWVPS
#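 Recombinant human Tdp1 (E. coli-expressed, 1 nM final) preincubated with compounds 15 min at room temperature, then 5'-biotin/3'-phosphotyrosine-FITC DNA substrate (15 nM final) added for 5 min. AlphaScreen beads (10 ug/ml final) added 10 min; cleavage lowers signal.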
# HepG2 tox = qHTS for Inhibitors of TGF-b: Cytotox Counterscreen; AID 588856, 2011; HepG2 CAGA-GFP viability, ATP luminescence, 18 h; Potency, µM (top dose mostly 46.1 µM), inactives show top-dose activity change, negative = cytotoxicity, hits mostly cytotoxic; hit rate 0.76% among 410,000; further: potency means the concentration at half of the fitted maximal effect
#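 CellTiter-Glo luminescence gave cytotoxicity after 18 hours at 37 degrees C. The cells were HepG2 CAGA-GFP in 1% FBS DMEM, stimulated with 500 pg/mL TGF-beta after compound addition. %Activity was normalised to no-cell wells (complete cell-killing) and DMSO (no toxicity), and curves were fitted and classified.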
# DT40 TDP1 no CPT = qHTS for Inhibitors of human tyrosyl-DNA phosphodiesterase 1 (TDP1): qHTS in cells in absence of CPT. hit rate 15% among 420,000. AID 686978, 2013. Potency, µM (titrated, usually from 46.2 µM), for inactives: at the top dose activity change, negative = growth inhibition, actives largely listed as inhibitors. DT40 Tdp1-/- hTDP1 cells, no CPT, ATP luminescence, 48 h; further: potency means the concentration at half of the fitted maximal effect; on the % scale 0 is the no-effect control and ±100 the full control effect; nearly all actives have a fitted effect of over 55% in size
#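 Growth kinetics read by CellTiter-Glo luminescence after ≥48 hr at 37 °C. Cells: DT40 Tdp1-/- stably carrying human TDP1, 400 per well, compound exposure in the absence of CPT (DMSO vehicle).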
# TDP1 cell CPT = qHTS for Inhibitors of human tyrosyl-DNA phosphodiesterase 1 (TDP1): qHTS in cells in presence of CPT | chicken DT40 Tdp1-/-;hTDP1 cells + 20 nM CPT, ATP luminescence, 48 h | Potency, µM (top dose mostly 46.2 µM), for the others: at the highest dose activity change, negative = growth inhibition, usual class: inhibitors | hit rate 12% among 420,000 | AID 686979, 2013; further: potency means the concentration at half of the fitted maximal effect; on the % scale 0 is the no-effect control and ±100 the full control effect; nearly all actives have a fitted effect of over 55% in size
#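 Chicken DT40 Tdp1-/- cells stably complemented with human TDP1 were seeded at 400 cells/well in medium containing 20 nM camptothecin, exposed to pin-transferred compounds, and grown at 37 °C for at least 48 hr. Viability was read as ATP luminescence.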
# TGFb SMAD3 inh = qHTS for Inhibitors of TGF-b. HepG2 CAGA-GFP TGF-b/SMAD3 reporter, GFP fluorescence, 18 h; TGF-beta stimulated, 500 pg/mL final. AID 588855, 2011. hit rate 1.2% among 410,000. Potency, µM (highest dose often 46.1 µM), for inactives: at the top dose activity, negative = inhibition, actives largely listed as inhibitors; further: potency means the concentration at half of the fitted maximal effect; on the % scale 0 is the no-effect control and ±100 the full control effect; nearly all actives have a fitted effect of over 65% in size
#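 HEPG2 CAGA-GFP cells (1000/well, DMEM with 1% FBS) were pre-incubated 2 h at 37 degrees C, given compound by pin tool, then stimulated with TGF-beta at 500 pg/mL final for 18 h before per-cell GFP fluorescence imaging.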
# Active calls of the source: *; u = inconclusive; x = no result shown; [ ] = another dose, or the depositor's remark. Unless noted, the call rests on the fitted dose curve; in most records, active means well fitted curve in the direction sought with a large enough effect; inconclusive means small, poorly fitted or top-dose-only effect, or another doubt; inactive means no such curve, though single readings can be large; an effect the other way counts as inactive or inconclusive.
SMILES,IL-1B inflam inh,TDP1 inh,HepG2 tox,DT40 TDP1 no CPT,TDP1 cell CPT,TGFb SMAD3 inh
CNC(=O)CC1C(=O)N(c2ccc(OC)cc2)C(=S)N1NC(=O)c1cccc(F)c1 (stereo not given),x,0%,10%,-1%,1%,12%
S=C(NCCCc1cnc[nH]1)NCCCN(CCc1ccccc1)c1ccc(Br)cn1,x,x,-53%,8.9µM*,10µM*,u
CC(Cc1cccs1)NC(=S)Nc1ccc(Cl)c(Cl)c1 (stereo not given),-95*,-5%,-28%,u,21µM*,u
Cc1c2cnccc2c(C)c2c1c1ccccc1n2CCOC(=O)c1ccccc1,x,x,-31%,11µM*,u,u
O=C(CN1CCN(c2ccccn2)CC1)Nc1nc2ccccc2s1,4,x,-24%,u,u,-29%
CCCn1cc(S(=O)(=O)c2ccccc2)c(=O)c2cc(F)c(N3CCCCCC3)cc21,x,2%,-31%,18µM*,26µM*,u
COc1ccccc1N1CCN(CCCNC(=O)c2cnn(-c3ccccc3)c2C2CCN(C(=O)OC(C)(C)C)CC2)CC1,x,0%,-57%,16µM*,16µM*,u
Cc1ccc(S(=O)(=O)N(C)c2ccc(OC(=O)CN3C(=O)NC4(CCCC4)C3=O)cc2)cc1C,4,x,-10%,-12%,-16%,0%
COc1ccc(CN(C)C(=O)c2ccc(Oc3ccccc3)cc2)cc1F,-74*,-14%,-7%,u,-27%,u
O=C(Nc1ccc(-n2cnnn2)cc1)C1CCCN1C(=O)Nc1ccc(Br)cc1 (stereo not given),-58*,2%[0.0935 µM],-4%,u,2%,-2%
O=C(NC12CC3CC(CC(C3)C1)C2)c1ccc(Br)o1,15,x,-21%,u,-8%,0%
O=C(O)c1sccc1S(=O)(=O)Nc1ccccc1N1CCCCC1,x,8%,x,x,x,x
COc1ccc(C(c2nnnn2C(C)(C)C)N2CCN(c3nc4ccccc4s3)CC2)cc1OC (stereo not given),0,6%,-4%,2%,u,-8%
CCN1CCN(Cc2cccc(Oc3ccc(Cl)cc3)c2)CC1,-27,1%,-50%,16µM*,u,u
CCN1C(=O)C2(C(C(=O)c3cc4ccccc4o3)=C(O)C(=O)N2CCCN2CCOCC2)c2ccccc21 (stereo not given),7,x,2%,-7%,18%,6%
O=C(Nc1cc(C(F)(F)F)ccc1Cl)C(Sc1nnc(-c2cccs2)o1)c1ccccc1 (stereo not given),0,-3%,-12%,-1%,-3%,-15%
Cc1ccccc1COc1ccc(/C=N/NC(=O)c2nnn(-c3nonc3N)c2CN2CCC(C)CC2)cc1,u,2%,-13%,3.3µM*,10µM*,-3%
Cc1cc(Nc2ccc3c(c2)OCCO3)c2cc(Cl)ccc2n1,-116*,8%,-22%,15µM*,u,u
CCOCCn1ccc2c(OCC(=O)Nc3cccc([N+](=O)[O-])c3)cccc2c1=O,x,-3%,-3%,u,-15%,u
O=C(COc1ccc(Cl)cc1Cl)NCC1(N2CCOCC2)CCCCC1,-65*,-2%,5%,21µM*,18µM*,-16%
CCn1c(/C=C/N(C)c2ccccc2)[n+](CC)c2ccc(Cl)cc21,-98*,0%,-29%,1.3µM*,0.58µM*,u
O=C1NC(=Nc2ccccc2)SC1(CO)CO,5,x,-19%,-1%,-9%,5%
CC1CN(C(=O)CCNC(=O)c2ccc(Cl)cc2)CC(C)O1 (stereo not given),14,2%,-6%,21%,8%,0%
COc1ccc(OCC(=O)NCc2ccc3c(c2)CCN3C(=O)c2cccc(C)c2)cc1,x,5%,-5%,1.8µM*,1.8µM*,u
CC(Nc1ncnc2nc[nH]c12)c1ccccc1 (stereo not given),10,8%,0%,13µM*,16µM*,5%
SMILES,IL-1B inflam inh,TDP1 inh,HepG2 tox,DT40 TDP1 no CPT,TDP1 cell CPT,TGFb SMAD3 inh
O=C(c1ccc(CS(=O)Cc2cccc(Cl)c2)o1)N1CCN(C2CCCCC2)CC1 (stereo not given),-11,3%,-1%,18%,-12%,9%
Cc1nc(Nc2ccc(Cl)cc2Cl)sc1C(=O)Nc1ccccc1,-94*,3%,-2%,18µM*,26µM*,u
O=C(O)C1OC(Oc2cc3oc(-c4ccccc4)cc(=O)c3c(O)c2O)C(O)C(O)C1O (stereo not given),1,5%,0%,u,23µM*,-12%
CC(C)CC(=O)Nc1ccc(C(=O)COC(=O)C2CC(=O)N(Cc3ccccc3)C2)cc1 (stereo not given),-6,0%,-4%,1%,-26%,-1%
CN(CC(=O)NCc1ccccn1)S(=O)(=O)c1ccc2ccccc2c1,68,2%,3%,5%,-3%,6%
Cc1ccnc(Nc2nc(-c3ccc(O)c(O)c3)cs2)c1,-60*,13%,-41%,3.3µM*,2.1µM*,14µM*
COc1cc(-c2ccc(Cl)cn2)cc2c1OCCN(C(=O)c1ccccc1-n1cccn1)C2,x,x,x,u,0%,x
COc1ccc(OC)c(/C=C/C(=O)OCC(=O)Nc2cccc(C(C)=O)c2)c1,8,-6%,5%,u,16µM*,-4%
Cc1c(Cl)ccc2sc(NC(=O)c3ccc(S(=O)(=O)N4CCCc5ccccc54)cc3)nc12,x,8%,-8%,18µM*,u,-11%
CC1CCN(S(=O)(=O)c2cnc(Cl)c(Br)c2)CC1,-65*,5%,-11%,-24%,-16%,-8%
CC1=C2C3OC(=O)C(C)C3CCC2(C)C=C(Cl)C1=O (stereo not given),-2,x,2%,u,-2%,0%
COC(=O)C[C@H]1CC[C@H](NC(=O)Nc2ccccc2)[C@@H](CO)O1,0,x,x,-1%,5%,x
Cc1ccc2c(c1)ncc[n+]2CC(=O)c1ccc(Cl)cc1Cl,x,x,-4%,-29%,-12%,7%
COc1cc(OC)cc(C(=O)Nc2cc3c(cc2N2CCOCC2)n(C)c(=O)n3C)c1,x,2%,-5%,-18%,-14%,16%
C/C(=N\NC(=S)NCCc1ccccc1)c1ccc(O)cc1O,17,-4%[0.0935 µM],-7%,u,u,-27%
